Source: PubChem BioAssay (Tox21)
Results filed as inconclusive are left out. Unmarked numbers belong to inactive results. Calls of active or inactive are those of the source. Calls follow the shape of the dose curve; as a rule, active = well fitted cell-killing curve with a large enough effect in the repeat runs; inconclusive = weak or mixed curves, or effect the other way; inactive = no such curve, though single readings can be large or run the other way.
% is scaled to controls: 0 for no effect and ±100 for the full control effect; potency is read from the fitted curve at half-maximal effect.

Test: qHTS assay to identify small molecule antagonists of the thyroid receptor (TR) signaling pathway - cell viability counter screen (AID 743064); also: nearly all actives have a fitted effect of over 50% in size
Conditions: GH3.TRE-Luc viability, CellTiter-Fluor, 24 h; series mostly up to 70.3 µM; activity change, negative = cytotoxic: at the top concentration
From the text: National Center for Advancing Translational Sciences [NCATS]
NIH Chemical Genomics Center [NCGC]
U.S. Environmental Protection Agency [EPA]
National Institutes of Environmental Health Sciences [NIEHS]
National Toxicology Program [NTP]
U.S. Food and Drug Administration [FDA]
Thyroid receptor (TR), a nuclear hormone receptor, plays an important role in development, proliferation, differentiation, metabolism, brain function, and cardiovascular system. […] To profile the Tox21 10K compound library in TR signaling, a cell-based GH3-TRE-Luc assay (GH3.TRE-Luc cell line, developed by the laboratory of Dr. Albertinka J. Murk, Wageningen University) was used to measure the inhibition of TR. GH3 (rat pituitary tumor) cells stably expressing a TR activity sensor consisting of two TR response elements and a luciferase reporter gene. The cytotoxicity of the Tox21 compound library against the GH3.TRE-Luc cell line was tested in parallel by measuring the cell viability using CellTiter-Fluor assay (Promega, Madison, WI) in the same wells.
Tox21 Assay Protocol Summary:
GH3.TRE-Luc cells were dispensed at 1500 cells/4 uL/well into 1536-well white solid bottom plates using a Multidrop Combi dispenser (Thermo Fisher Scientific Inc., Waltham, MA). After the assay plates were incubated at 37 C for 4 hours, 23 nL of library compound or DMSO controls was transferred to the assay plates by a pintool station (Kalypsys, San Diego, CA), followed by addition of 1 ul of T3 (1 nM, final concentration in the wells) to stimulate TR transactivation. The assay plates were incubated at 37 C for 23.5 h, and then 1 uL of CellTiter-Fluor reagent (Promega, Madision, WI) of measuring cytotoxicity was added to each well using a Bioraptr Flying Reagent Dispenser (FRD) workstation (Beckman Coulter, Indianapolis, IN, USA). The plates were incubated at 37C and 5% CO2 for additional 30 min, and fluorescence intensity was measured by a ViewLux plate reader (PerkinElmer, Shelton, CT).
With `CCCCCCCCCCCCCCCCCCOCC(O)CO` (stereo not given) the “activity change, negative = cytotoxic” value was 8.5%.
For `O=C1OC(=O)c2cc([N+](=O)[O-])ccc21`, the “activity change, negative = cytotoxic” value was 5.28%.
In the case of `C=C(C)C1CC=C(C)C(O)C1` (stereo not given), the “activity change, negative = cytotoxic” value is reported as 0.127% [at 95 µM].
For `CCOC(=O)Nc1ccc2c(c1)N(C(=O)CCN1CCOCC1)c1ccccc1S2`, the “activity change, negative = cytotoxic” value was 6.41% [at 32.5 µM].
With `c1ccc(SCCSc2ccccc2)cc1` the “activity change, negative = cytotoxic” value was 10.4%.
With `c1cc(CN2CCCCC2)cc(OCCCNc2nc3ccccc3s2)c1` the Potency was 11.9 µM (active).
In the case of `CC(C)CCOC(=O)CC(C)C`, the “activity change, negative = cytotoxic” value is reported as 0.2%.
For `C=CCn1c(=O)n([C@@H]2O[C@H](CO)[C@@H](O)[C@H]2O)c2nc(N)[nH]c(=O)c21`, the “activity change, negative = cytotoxic” value was 11.6%.
For `CCCCCCCCC=O`, the “activity change, negative = cytotoxic” value was 15.8%.
With `CCN1CCN(c2cc3c(cc2F)c(=O)c(C(=O)O)cn3C2CC2)CC1` the “activity change, negative = cytotoxic” value was 1.67%.
With `C#CC(O)C(CC)CCCC` (stereo not given) the “activity change, negative = cytotoxic” value was -0.82%.
In the case of `CC(C)COC(=O)c1ccccc1O`, the “activity change, negative = cytotoxic” value is reported as 16.4%.
In the case of `CC(C)(O)c1ccccc1`, the “activity change, negative = cytotoxic” value is reported as 5.01%.
For `C=C[Si](OC)(OC)OC`, the “activity change, negative = cytotoxic” value was 12.9%.
With `CCCOCC(C)OCC(C)O` (stereo not given) the “activity change, negative = cytotoxic” value was -3.57% [at 95 µM].
With `COc1cc(C)cc(O)c1` the “activity change, negative = cytotoxic” value was 5.09%.
With `CN(C)C(=O)Nc1ccccc1` the “activity change, negative = cytotoxic” value was 15.4%.
For `NCCN1CCNC1=O`, the “activity change, negative = cytotoxic” value was 8.7%.
For `C1COCCO1`, the “activity change, negative = cytotoxic” value was -2.04% [at 95 µM].
For `CCCCc1ccc2cccc(S(=O)(=O)O)c2c1`, the “activity change, negative = cytotoxic” value was 4.35%.
For `O=C(O)C(O)[C@H](O)[C@@H](O)[C@H](O)[C@H](O)CO` (stereo not given in full), the “activity change, negative = cytotoxic” value was 5.39% [at 95 µM].
With `O=C(O)c1ccccc1S` the “activity change, negative = cytotoxic” value was 6.77%.
In the case of `NC(CS)C(=O)O` (stereo not given), the “activity change, negative = cytotoxic” value is reported as 10.7%.
For `CSc1ccc(C=O)cc1`, the “activity change, negative = cytotoxic” value was -0.0691%.
For `Cc1nc(-c2ccc(OCC(C)C)c(C#N)c2)sc1C(=O)O`, the “activity change, negative = cytotoxic” value was -2.27%.
For `O=S(=O)(c1cccc2cnccc12)N1CCCNCC1`, the “activity change, negative = cytotoxic” value was -1.57%.
With `CC(C)[C@H](N)C(=O)OCCOCn1cnc2c(=O)[nH]c(N)nc21` the “activity change, negative = cytotoxic” value was 20.5%.
In the case of `OC/C=C/c1ccccc1`, the Potency is reported as “inactive”.
In the case of `C=CC(=O)N1CCOCC1`, the “activity change, negative = cytotoxic” value is reported as -3.05%.
In the case of `NCCNC(=O)c1ccc(Cl)cn1`, the “activity change, negative = cytotoxic” value is reported as -18%.
With `NS(=O)(=O)c1cc2c(cc1Cl)NC(CSCc1ccccc1)=NS2(=O)=O` the “activity change, negative = cytotoxic” value was 11.7% [at 32.5 µM].
In the case of `NC(=O)c1ncn([C@@H]2O[C@H](CO)[C@@H](O)[C@H]2O)c1N`, the “activity change, negative = cytotoxic” value is reported as -1.77%.
With `CCCCC=O` the “activity change, negative = cytotoxic” value was 29.5%.
For `COc1cc(O)cc(O)c1`, the “activity change, negative = cytotoxic” value was -18.4%.
In the case of `OCCCCCCO`, the “activity change, negative = cytotoxic” value is reported as 0% [at 95 µM].
With `CCCc1ccc(N)cc1` the “activity change, negative = cytotoxic” value was 17.7%.
With `CC(C)c1cccc(O)c1` the “activity change, negative = cytotoxic” value was 9.41% [at 95 µM].
For `CCCCCCCCCCCCI`, the “activity change, negative = cytotoxic” value was -8.24% [at 95 µM].
With `COCc1ccc(COC)cc1` the “activity change, negative = cytotoxic” value was 15.3%.
In the case of `OC1OC[C@@H](O)[C@H](O)[C@H]1O` (stereo not given in full), the “activity change, negative = cytotoxic” value is reported as 2.03%.
